Measured values from the supplement of paper PMC8726507.
A number with no mark means an inactive call.

System: Plasmodium falciparum NF54-HGL (transmission to Anopheles stephensi)
Assay: percentage of barcode signal found in uninfected mosquitoes (transmission-blocking activity); higher = stronger blocking of transmission to mosquito, active = 80 or more
Conditions: 10 µM; gametocyte preincubation time 24 h; readout time post-feed 8 days
Method: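 The mixture was fed to Anopheles stephensi in 96-well plates as blood meals tagged with DNA-barcoded Asaia bacteria. Eight days later, mosquitoes were classed infected or uninfected by luminescence (mean + 5 SD of unfed controls). Barcodes were quantified by Luminex MagPlex-TAG in the pooled uninfected and infected Asaia cultures, background-corrected, and the score is % of barcode signal in uninfected mosquitoes = 100*Iu/(Iu+Ii).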

Compound | percentage of barcode signal found in uninfected mosquitoes
COc1ccccc1C(C)NCC(=O)Nc1cc(C(F)(F)F)ccc1Cl (stereo not drawn) | 11.8%
O=C(Cn1ccnc1[N+](=O)[O-])NCc1ccccc1 | 70%
CC(C)N=c1cc2n(-c3ccc(Cl)cc3)c3ccccc3nc-2cc1Nc1ccc(Cl)cc1 | 99.3% (active)
CCN(CC)CCCCCCNc1cc(OC)cc2c(C)ccnc12 | 55.8%
O=C(CCC1CCCCC1)Nc1cccc(-c2nnc(-c3ccco3)o2)c1 | 67.5%
Cc1cc(C)cc(COc2ccc3c(C)c(CCC(=O)O)c(=O)oc3c2C)c1 | 1.73%
COC(=O)c1ccc(F)cc1NS(=O)(=O)c1cccc(-c2cnn(Cc3ccccc3)c2)c1 | 31.1%
CCc1nc2ccc(C(=O)NCc3ccc4c(c3)OCO4)cn2c1N(C)Cc1cccs1 | 22.1%
CCC(=O)Nc1ccccc1C(=O)Nc1ccccn1 | 50%
COc1cc(C2=NCCN2)ccc1-n1cc(-c2cccc(C3=NCCN3)c2)nn1 | 46.2%
COc1ccc(C2CC(c3cccs3)=NN2C(=O)c2ccco2)cc1OC (stereo not drawn) | 57.1%
O=C(C(Cc1c[nH]c2ccccc12)NS(=O)(=O)c1ccc(Cl)cc1)N1CCCCC1 (stereo not drawn) | 62.5%
C[C@H]1c2cccc(O)c2C(=O)C2=C(O)[C@]3(O)C(=O)C(C(N)=O)=C(O)[C@@H](N(C)C)[C@@H]3[C@@H](O)[C@@H]21 | 41.2%
O=C(NCc1nnc2n1CCCCC2)c1ccc(-c2ccc(F)cc2)o1 | -11%
CCn1cnc2c(Nc3cc(F)cc(F)c3)nc(C#N)nc21 | 33.6%
CC(C)(C)n1nc(-c2ccccc2)c2c(N)ncnc21 | -3.29%
Cc1cccnc1NC(=O)c1cccc(OCc2c(C)noc2C)c1 | -2.5%
O=C(Nc1ccc(N2CCNCC2)nc1)c1oc(-c2ccccc2)nc1C(F)(F)F | 79.2%

Same assay, conditions: 20 µM; gametocyte preincubation time 24 h; readout time post-feed 8 days

Compound | percentage of barcode signal found in uninfected mosquitoes
c1ccc2c(c1)CN(CC1CC1)CC1(CCN(Cc3c[nH]c4cnccc34)CC1)O2 | 30.7%
CC(C)(C)c1cnc(NC(=O)c2ccccc2O)s1 | 21.3%
Clc1ccc(Cl)c(CO[C@H]2CCCC[C@@H]2n2ccnc2)c1 | 19.9%
COc1cc(Br)cc2cc(C(=O)Nc3cccc(C(F)(F)F)c3)c(=O)oc12 | 19.3%
NC(CC(=O)c1ccc(Cl)cc1Cl)C(Cl)(Cl)Cl (stereo not drawn) | 86.9% (active)
Cc1cnc(N2CCN[C@@H](Cc3ccccc3)C2)nc1Oc1ccc(-n2ccnc2)cc1 | 87% (active)
CCOc1ccccc1NC(C)C(=O)Nc1cc(C(F)(F)F)ccc1N1CCOCC1 (stereo not drawn) | 40.9%
CN1CCN(c2nccc3[nH]c(-c4cccc(F)c4)cc23)CC1 | -0.815%
c1ccc(Oc2ccc(-c3cc(N4CCOCC4)[nH]n3)cc2)cc1 | 1.03%
c1cc(C2=NCCN2)cc(-c2cc(-c3ccc(C4=NCCN4)cc3)no2)c1 | 50%
Nc1cccnc1Nc1ccc(Cl)cc1 | 54.5%
CCCCc1ccc(C(=O)Nc2nccc3ccccc23)nc1 | 48.5%
Cc1cc(OCC(=O)Nc2ccc(C(C)C)cc2)n(C)c(=O)c1C#N | 35%
CCCCS(=O)(=O)Nc1ccc2cnn(C)c2c1 | 4.19%
NC(=O)c1cc(Br)ccc1OCCOc1ccccc1 | 0.0693%
COc1ccc(C2=NCCN2)cc1-c1cn(-c2cccc(C3=NCCN3)c2)nn1 | 16.8%
O=C1[C@@H](Oc2ccccc2)[C@@H](c2ccc(Cl)cc2)N1CCn1cnc2c(NCc3ccccc3)ncnc21 | 1.2%
CC(C)n1nc(-c2cc3c(Cl)cccc3[nH]2)c2c(N)ncnc21 | 53.6%
CC1CCCN(C(=O)C(C)Nc2cc(Cl)ccc2N2CCOCC2)C1 (stereo not drawn) | 15.9%
C[C@H](c1ccc2c(c1)CCCC2)N(C)c1ncc2c(N)nc(N)nc2n1 | 0.379%
